Experimental data as given in PubChem BioAssay (NCATS).
“And” between values parts separate entries of the source, which are not always exact repeats. Equal entries are not always repeated. Results filed as inconclusive are left out. The source made the active and inactive calls. The call rests on the fitted dose curve; in most records, active means well fitted curve in the direction sought with a large enough effect; inconclusive means small, poorly fitted or top-dose-only effect, or another doubt; inactive means no such curve, though single readings can be large; an effect the other way counts as inactive or inconclusive.

Tests used:
[1] = biological target: Cytochrome P450 3A4 (Homo sapiens) (UniProt P08684); test: qHTS Assay for Inhibitors and Substrates of Cytochrome P450 3A4 (AID 884); further: potency means the concentration at half of the fitted maximal effect; nearly all actives have a fitted effect of over 50% in size
Chain of Cytochrome P450 3A4 (Homo sapiens) (P08684 whole entry, looked up): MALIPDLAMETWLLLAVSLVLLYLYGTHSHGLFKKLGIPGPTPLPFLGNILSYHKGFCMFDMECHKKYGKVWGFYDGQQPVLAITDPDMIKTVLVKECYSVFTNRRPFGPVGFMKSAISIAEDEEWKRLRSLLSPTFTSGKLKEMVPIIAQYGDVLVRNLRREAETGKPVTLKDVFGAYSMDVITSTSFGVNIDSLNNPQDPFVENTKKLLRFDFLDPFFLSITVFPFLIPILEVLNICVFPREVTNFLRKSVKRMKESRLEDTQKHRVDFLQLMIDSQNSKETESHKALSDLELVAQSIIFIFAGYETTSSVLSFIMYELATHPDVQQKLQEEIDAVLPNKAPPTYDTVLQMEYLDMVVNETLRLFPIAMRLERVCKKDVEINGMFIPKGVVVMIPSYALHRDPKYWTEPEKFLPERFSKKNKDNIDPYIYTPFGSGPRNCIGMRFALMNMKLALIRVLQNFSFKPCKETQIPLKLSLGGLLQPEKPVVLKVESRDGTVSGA
Summary of the method: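 20 nM human CYP3A4 with 25 uM Luciferin-PPXE (at KM) in 200 mM KPO4, preincubated 10 min with compound; NADPH regeneration started a 60 min RT reaction. Luciferin detected by luminescence, normalized to 57 uM ketoconazole as full inhibition.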

[2] = biological target: Cytochrome P450 3A4 (Homo sapiens) (UniProt P08684); test: qHTS Assay for Activators of Cytochrome P450 3A4 (AID 885); further: nearly all actives have a fitted effect of over 65% in size
Summary of the method: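 Quantitative HTS format: compounds preincubated with 20nM human CYP3A4 and Luciferin-PPXE substrate at KM, reaction started by NADPH regeneration, stopped after 60 min, luciferase luminescence read 20 min later.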

SMILES | Potency [1] | activity change, positive = activation [2] | Potency [2]
O=C(N/N=C1/C[C@@H](O)[C@@H](O)[C@@H]2[C@@H]3C(=O)N(Cc4ccc5c(c4)OCO5)C(=O)[C@H]3CC[C@H]12)OCc1ccccc1 | 3.98 µM (active) | -89.7% [at 11.4 µM] (inactive) | –
Cn1c(=O)c(C(=O)COC(=O)c2cc(-c3ccco3)nc3ccccc23)c(N)n(CC2CC2)c1=O | 7.94 µM (active) | – | inactive
CO[C@H]1COC(=O)[C@H](C)NC(=O)C/C=C\[C@@H](C)[C@@H](NS(=O)(=O)c2ccc(C)cc2)COC(=O)[C@H](OCc2ccccc2)/C=C\[C@@H]1C | 3.16 µM (active) | -79.4% [at 11.4 µM] (inactive) | –
CCC1=C2CC[C@H]3C(=O)N(C)C(=O)[C@H]3[C@H]2[C@@]2(Cc3ccccc3)C(=NCC3CC3)OC(=O)N2C1=O | 5.01 µM (active) | – | inactive
FC(F)(F)c1ccc(C2[C@H]3CN(CC4CCCCC4)[C@H](c4ccccc4)C34CC2(c2cccnc2)C4)cc1 (some centres not stated) | 15.8 µM (active) | – | inactive
COC(=O)[C@@H]1C[C@@H]2CC[C@@H](O)C[C@@H]2N1Cc1ccccc1OS(=O)(=O)c1ccc(C)cc1 | 2.51 µM (active) | – | inactive
C/C(CCN1CCCc2nc(C)c(C)cc21)=N\OC[C@@H](O)COCc1ccco1 | 3.98 µM (active) | -77.3% [at 11.4 µM] (inactive) | –
CCC1=C(OC(=O)N(CC)CC)N2C(=O)OC(=NCC(=O)OC)[C@]2(Cc2ccccc2)[C@H]2C1=CC[C@H]1C(=O)N(CC(=O)OC)C(=O)[C@H]12 | 5.01 µM (active) | – | inactive
CO[C@H]1COC(=O)C/C=C\[C@H](C)[C@@H](OC)COC(=O)[C@H](Cc2ccccc2)NC(=O)C/C=C\[C@@H]1C | 3.16 µM (active) | -62.1% [at 11.4 µM] (inactive) | –
O=C1[C@H]2[C@H]3[C@H](O)[C@H](O)C/C(=N/OC[C@@H](O)COCc4ccco4)[C@H]3CC[C@@H]2C(=O)N1Cc1ccc2c(c1)OCO2 | 3.16 µM (active) | -88.1% [at 11.4 µM] (inactive) | –
C/C(CCN1CCCCc2nc(C)c(C)cc21)=N\OC[C@@H](O)COCc1ccco1 | 3.98 µM (active) | -64.3% [at 11.4 µM] (inactive) | –
CCC1=C(OC(=O)N(CC)CC)N2C(=O)OC(=NCC(=O)OC)[C@]2(Cc2ccccc2)[C@H]2C1=CC[C@H]1C(=O)NC(=O)[C@H]12 | 6.31 µM (active) | – | inactive
C/C(CCN1CCCc2nc(C)c(C)cc21)=N\O[C@@H](C)c1cn([C@H](CO)Cc2ccccc2)nn1 | 2 µM (active) | -60.4% [at 11.4 µM] (inactive) and -67% [at 11.4 µM] (inactive) | –
CCC1=C(OC(=O)N(CC)CC)N2C(=O)OC(=NCC(=O)OC)[C@]2(C)[C@H]2C1=CC[C@H]1C(=O)N(C)C(=O)[C@H]12 | 12.6 µM (active) | – | inactive
CC(=O)OCC1OC(Oc2cc(OC(C)=O)c3c(=O)cc(-c4ccc(OC(C)=O)c(OC(C)=O)c4)oc3c2)C(OC(C)=O)C(OC(C)=O)C1OC(C)=O (configuration not stated) | 3.98 µM (active) | – | inactive
CCC1=C(OC(=O)N(CC)CC)N2C(=O)OC(=NCC3CC3)[C@]2(Cc2ccccc2)[C@H]2C1=CC[C@H]1C(=O)N(CC)C(=O)[C@H]12 | 5.01 µM (active) | – | inactive
CC1CC2(C)Oc3ccccc3C3OCC1(COC(=O)Nc1ccccc1)C(C)C32 (configuration not stated) | 10 µM (active) | – | inactive
O=C(O)c1sccc1S(=O)(=O)Nc1ccccc1N1CCCCC1 | 15.8 µM (active) | – | inactive
Cc1ccc(S(=O)(=O)N[C@H]2COC(=O)CC=C[C@@H](C)[C@H]3C=C[C@H](O)[C@@H](COC(=O)CC=C[C@H]2C)O3)cc1 | 3.16 µM (active) | -86.3% [at 11.4 µM] (inactive) | –
c1ccc(C2[C@H]3CN(CC4CCCCC4)[C@H](c4ccccc4)C34CC2(c2cccnc2)C4)cc1 (some centres not stated) | 12.6 µM (active) | – | inactive
CNC1=C(Cl)C(=O)c2ccncc2C1=O | 1.58 µM (active) | – | inactive
CN1C[C@@H]2C(c3ccc(C(F)(F)F)cc3)C3(c4cccnc4)CC2(C3)[C@H]1c1ccccc1 (some centres not stated) | 7.94 µM (active) | – | inactive
CCC1=C(OC(=O)N(CC)CC)N2C(=O)OC(=NCC3CC3)[C@]2(Cc2ccccc2)[C@H]2C1=CC[C@H]1C(=O)NC(=O)[C@H]12 | 2 µM (active) | – | inactive
CCC1=C2CC[C@H]3C(=O)N(C)C(=O)[C@H]3[C@H]2[C@@]2(C)C(=NCc3ccccc3)OC(=O)N2C1=O | 12.6 µM (active) | – | inactive
COC(=O)c1cccc(C23CC4(C2)[C@H](CN(CC2CCCCC2)[C@@H]4c2ccccc2)C3c2ccc(Cl)nc2)c1 (some centres not stated) | 15.8 µM (active) | – | inactive
CC(Cc1ccccc1)C(=O)NCCc1c[nH]c2ccccc12 (configuration not stated) | 2.51 µM (active) | – | inactive

SMILES | Potency [1] | activity change, positive = activation [2] | Potency [2]
CC(=O)OC1CCC2(C)C3CCC4(C)C(CC5CCCCC54C(C)=O)C3CC(=O)[C@@]2(O)C1 (some centres not stated) | 10 µM (active) | – | inactive
COC(=O)[C@@H]1C[C@H]2CC[C@H](O)C[C@H]2N1Cc1ccccc1OC(=O)c1cccs1 | 2.51 µM (active) | – | inactive
C=CC[C@@H]1C=C[C@H](O/N=C(\C)CCN2CCc3nc(-c4ccccc4)c(-c4ccccc4)cc3C2)[C@H](CO)O1 | 3.98 µM (active) | -81.8% [at 11.4 µM] (inactive) | –
COC(=O)C/C=C\[C@@H](C)[C@@H](/C=N\O[C@@H](C)CN1CCCCc2nc(C)c(C)cc21)NS(=O)(=O)c1ccc(C)cc1 | 3.98 µM (active) | -78.5% [at 11.4 µM] (inactive) | –
C#CCCCO/N=C1/C[C@@H](O)[C@@H](O)[C@@H]2[C@H]3C(=O)N(c4ccc(F)cc4F)C(=O)[C@@H]3CC[C@H]12 | 3.98 µM (active) | -60.2% [at 11.4 µM] (inactive) | –
CN1C[C@@H]2C(c3ccc(C(F)(F)F)cc3)C3(c4ccc(C#N)cc4)CC2(C3)[C@H]1c1ccccc1 (some centres not stated) | 20 µM (active) | – | inactive
COc1ccc2c(c1OC)C(Cc1ccccc1)N1CCc3cc4c(cc3C1C2)OCO4 (configuration not stated) | 1 µM (active) | – | inactive
FC(F)(F)c1ccc(C2[C@H]3CN(Cc4cccnc4)[C@H](c4ccccc4)C34CC2(c2ccccc2)C4)cc1 (some centres not stated) | 3.16 µM (active) | – | inactive
CCC1=C(OC(=O)N(CC)CC)N2C(=O)OC(=NCCc3c[nH]c4ccccc34)[C@]2(Cc2ccccc2)[C@H]2C1=CC[C@H]1C(=O)N(C)C(=O)[C@H]12 | 1.26 µM (active) | – | inactive
CO[C@@H]1COC(=O)C/C=C\[C@H](C)[C@@H](NS(=O)(=O)c2ccc(C)cc2)COC(=O)C/C=C\[C@@H]1C | 3.98 µM (active) and 3.16 µM (active) | -70.4% [at 11.4 µM] (inactive) and -70.5% [at 11.4 µM] (inactive) | –
CCC1=C(OC(=O)N(CC)CC)N2C(=O)OC(=NCCOC)[C@]2(C)[C@H]2C1=CC[C@H]1C(=O)N(CC(=O)OC)C(=O)[C@H]12 | 10 µM (active) | – | inactive
NC(N)=NCCC[C@H](NC(=O)CC1(CC(=O)N2CCN(C3c4ccccc4NC(=O)c4ccccc43)CC2)CCCC1)C(=O)NCCn1c(=O)n(-c2ccccc2)n(-c2ccccc2)c1=O (some centres not stated) | 12.6 µM (active) | – | inactive
CC(C)(C)N1C(=O)[C@H]2[C@H]3[C@H](O)[C@H](O)C/C(=N/OC[C@@H](O)COCc4ccco4)[C@@H]3CC[C@@H]2C1=O | 5.01 µM (active) | -87.2% [at 11.4 µM] (inactive) | –
CCC1=C(OC(=O)N(CC)CC)N2C(=O)OC(=NCc3ccccc3)[C@]2(C)[C@H]2C1=CC[C@H]1C(=O)N(CC(=O)OC)C(=O)[C@H]12 | 5.01 µM (active) | – | inactive
COC(=O)[C@@H]1C[C@@H]2CC[C@@H](O)C[C@@H]2N1Cc1ccc(OC)cc1 | 15.8 µM (active) | – | inactive
COC(=O)C/C=C\[C@@H](C)[C@@H](/C=N\OC[C@@H](O)[C@H]1O[C@H]2OC(C)(C)O[C@H]2[C@@H]1O)NS(=O)(=O)c1ccc(C)cc1 | 3.98 µM (active) | -61% [at 11.4 µM] (inactive) | –
COc1cccc([C@@H]2Oc3ccc(OC)cc3C(=O)[C@H]2O)c1 | 3.98 µM (active) | -83.3% [at 11.4 µM] (inactive) | –
CCC1=C2CC[C@H]3C(=O)N(CC)C(=O)[C@H]3[C@H]2[C@@]2(Cc3ccccc3)C(=O)N(Cc3ccccc3)C(=O)N2C1=O | 3.98 µM (active) | – | inactive
CCC1=C(OC(=O)N(CC)CC)N2C(=O)OC(=NCCOC)[C@]2(Cc2ccccc2)[C@H]2C1=CC[C@H]1C(=O)N(C)C(=O)[C@H]12 | 7.94 µM (active) | – | inactive
C/C(CCN1CCCCc2nc(C)c(C)cc21)=N\O[C@@H](C)CN1CCCc2nc(C)c(C)cc21 | 3.16 µM (active) | -61.2% [at 11.4 µM] (inactive) | –
COC(=O)c1cccc(C23CC4(C2)[C@H](CN(C)[C@@H]4c2ccccc2)C3c2ccccc2)c1 (some centres not stated) | 7.94 µM (active) | – | inactive
COC(=O)[C@@H]1C[C@@H]2CC[C@@H](O)C[C@@H]2N1Cc1ccc(-c2ccccc2)cc1 | 20 µM (active) | – | inactive
COC(=O)C/C=C\[C@@H](C)[C@@H](/C=N\OCC[C@H]1C=C[C@H](OC(C)=O)[C@@H](COC(C)=O)O1)NS(=O)(=O)c1ccc(C)cc1 | 3.98 µM (active) | -95.4% [at 11.4 µM] (inactive) | –
CCC1=C2CC[C@H]3C(=O)N(C)C(=O)[C@H]3[C@H]2[C@@]2(Cc3ccccc3)C(=NCC(=O)OC)OC(=O)N2C1=O | 10 µM (active) | – | inactive
COC(=O)[C@H]1C[C@H]2CC[C@H](O)C[C@H]2N1Cc1c(F)cccc1Cl | 12.6 µM (active) | – | inactive
